Measured values: PubChem BioAssay AID1822 (The Scripps Research Institute Molecular Screening Center, 2009)
Screen size: about 290,000 compounds; about 3,500 (1.2%) were called active. This excerpt belongs to a sample that is enriched for actives. Values without a mark were called inactive.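 How the source made its calls: active means inhibition above the campaign mean inhibition over all tested compounds plus 3 SD (cut at about 28% in these data); inactive means the rest.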

Each molecule was assayed on M18 aspartyl aminopeptidase (Plasmodium falciparum 3D7) (assay: PfM18AAP inhibitors, malaria aminopeptidase, primary screen, biochemical, QFRET, recombinant enzyme (AID 1822;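 further: 0% = plate median of test compound wells and 100% = 2 mM ZnCl2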)). Details: H-Glu-NHMec fluorogenic cleavage, at 7.35 µM, active compounds read high.
`CSCC[C@H](NC(=O)N1CCn2c1nc1ccccc12)C(=O)NC1CCCCC1` gave an inhibition of 2.15%.
For `COc1cccc(OCc2nnc3n2N=C(c2ccccc2)C(CC(=O)O)S3)c1` (stereo unspecified), the inhibition was 3.81%.
With `Cc1ccccc1Nc1nc(-c2cccnc2)cs1` the inhibition was 1.18%.
With `COc1cc(Br)cc(/C=N/c2ncn[nH]2)c1O` the inhibition was 61.7% (active).
`CCC1(CC)Cc2ccccc2-c2nc(CCl)[nH]c(=O)c21` gave an inhibition of 2.03%.
`CN(C(=O)CC1C(=O)NCCN1Cc1ccc(F)cc1Cl)C1CCCCC1` (stereo unspecified) gave an inhibition of -5.56%.
In the case of `CC(=O)N1CCOc2ccc(S(=O)(=O)N3CCN(c4cccc(C(F)(F)F)c4)CC3)cc21`, the inhibition is reported as -2.98%.
`Cc1ccc(C(=O)NC(=S)NCCN2CCOCC2)cc1` showed an inhibition of -7.16%.
In the case of `Cc1cc(C)nc(Nc2ncn[nH]2)n1`, the inhibition is reported as 70.4% (active).
`COc1ccc(-c2nonc2NC(=O)c2oc3ccc(F)cc3c2C)cc1OC` showed an inhibition of 2.64%.
With `CC(=O)N(c1ccc2oc(=O)sc2c1)S(=O)(=O)c1ccc(C)cc1` the inhibition was 32.7% (active).
In the case of `OCCn1c(-c2ccccc2)csc1=Nc1ccccc1`, the inhibition is reported as 44.3% (active).
Work on `CC1CCN(C(=S)c2ccc(-c3ccc(Cl)cc3Cl)o2)CC1` yielded an inhibition of 4.16%.
In the case of `O=C(CN1CCOCC1)Nc1cc(Cl)ccc1Cl`, the inhibition is reported as 1.38%.
`N#Cc1cccc(CN2CCC(=O)N([C@H](CO)c3ccccc3)CC2)c1` was tested, and the inhibition was -11.8%.
With `CC1CCC(NS(=O)(=O)c2ccc3c(c2)n(C)c(=O)c(=O)n3C)CC1` (stereo unspecified) the inhibition was -14%.
For `C/C(=N\NC(=O)c1ccc(C)cc1)C1C(=O)c2ccccc2C1=O`, the inhibition was 9.83%.
`Cc1ccc(C2Nc3cccc4cccc(c34)N2)cc1` showed an inhibition of 19.1%.
Molecule `CN(CCC1CCOCC1)C(=O)CC1C(=O)NCCN1Cc1cccc(F)c1` (stereo unspecified) has an inhibition of 6.55%.
With `Cc1ccc(Cn2c(SCC(=O)N/N=C/c3ccccc3OCC(=O)O)nc3ccccc32)cc1` the inhibition was 5.43%.
`O=C(Nc1cccc([N+](=O)[O-])c1)Nc1ccc(Cl)cn1` was tested, and the inhibition was -7.59%.
In the case of `CCC(C)(C)NC(=O)C(c1ccc(O)cc1)N(Cc1ccco1)C(=O)CCC(=O)Nc1ccccn1` (stereo unspecified), the inhibition is reported as -14.9%.
`COc1ccc(C(=O)Nc2c(N)nc(SCC(=O)Nc3ccc(C(C)=O)cc3)[nH]c2=O)cc1` showed an inhibition of 7.68%.
Molecule `CCc1ccc(Nc2nnc(SCC(=O)c3ccc4c(c3)NC(=O)CO4)s2)cc1` has an inhibition of 3.56%.
Molecule `CC(C)c1ccc(S(=O)(=O)NC2CCCC2)cc1` has an inhibition of -8.03%.
In the case of `CC1CCN(C(=O)c2ccc3c(c2)NC(=O)CN3)CC1`, the inhibition is reported as 31.9% (active).
Work on `CC(=O)Nc1cccc(C(=O)Nc2nc(C)cs2)c1` yielded an inhibition of -10.2%.
For `Cc1cc(C)nc(NNC2=CC(=O)CC(C)(C)C2)n1`, the inhibition was 42.9% (active).
For `CCc1ccc(NC(=O)N2CCc3ccccc3C2)cc1`, the inhibition was -1.34%.
Work on `COc1cccc(/C=N/Nc2ccc(Cl)nn2)c1` yielded an inhibition of 18.6%.
In the case of `CC1CCN(S(=O)(=O)c2ccc3[nH]c(=O)ccc3c2)CC1`, the inhibition is reported as -0.17%.
Molecule `CN(c1ccc(O)cc1)c1nc(-c2cccnc2)cs1` has an inhibition of 7.5%.
`CC(C)CCNC(=O)c1ccc2c(Cl)c3c(nc2c1)CCC3` showed an inhibition of -8.56%.
For `Clc1cc(-c2ccc(/C=N/n3cnnc3)o2)ccc1Br`, the inhibition was -0.09%.
`O=C(CSC1=NCCS1)Nc1nc(-c2ccccc2)cs1` was tested, and the inhibition was 4.17%.
For `O=C(Cc1ccccc1)NC(=S)Nc1ccc(N2CCCCC2)cc1`, the inhibition was -3.44%.
For `Oc1ccc(/C=N/Nc2ccc(C(F)(F)F)cn2)cc1O`, the inhibition was 34.4% (active).
`CCOC(=O)c1cccc(NC(=O)CN2C(=O)C3CC=CCC3C2=O)c1` (stereo unspecified) was tested, and the inhibition was 0.39%.
With `CC1CCN(C(=O)CCc2nnc3ccc(NCc4ccco4)nn23)CC1` the inhibition was 23.2%.
`O=C(Nc1cccc([N+](=O)[O-])c1)Nn1cnnc1` was tested, and the inhibition was 77.4% (active).
`Cc1cc(NC(=O)CSc2nnc(Nc3ccccc3F)s2)no1` was tested, and the inhibition was -12.2%.
`Cc1nn(CC(=O)NC2CCCCC2)c(=O)c2cccn12` showed an inhibition of -6.41%.
`CN(C(=O)CSc1nnc(-c2n[nH]c3ccccc23)o1)c1ccccc1` showed an inhibition of -5.28%.
With `O=C(COc1ccccc1Cl)Nc1ccc(C(=O)c2ccc(C(=O)O)cc2)cc1` the inhibition was -8.1%.
Molecule `COc1ccc(/C=N/S(=O)(=O)c2ccccc2)cc1OC` has an inhibition of -9.39%.
Molecule `O=C(c1cnc(Cl)c(Cl)c1)N1CCN(S(=O)(=O)c2ccc(F)cc2)CC1` has an inhibition of -8.29%.
For `O=C(Nn1cnnc1)c1cc(Cl)ccc1Cl`, the inhibition was 54.6% (active).
Molecule `CN(C)S(=O)(=O)c1ccc2oc(SCC(=O)Nc3ccccc3F)nc2c1` has an inhibition of 2.13%.
With `Cc1ccc2occ(/C=N/NC(=O)c3ccccc3C)c(=O)c2c1` the inhibition was 6.11%.
`COc1ccc(N2CCN(C(=O)CN3C(=O)COc4ccccc43)CC2)cc1` was tested, and the inhibition was -6.46%.
Molecule `CC(C)N1CCC(N2CCN(Cc3cccnc3)CC2CCO)CC1` (stereo unspecified) has an inhibition of 4.35%.
For `CCCN1Cc2cccc(C(=O)Nc3ccc(S(=O)(=O)N4CCCCCC4)cc3)c2C1=O`, the inhibition was 3.06%.
Molecule `O=S(=O)(c1ccc(Cl)cc1)N1CCCN(c2ccc(C(F)(F)F)cn2)CC1` has an inhibition of -1.37%.
Work on `Cc1c(NC(=O)Nc2ccccc2Cl)sc(=S)n1C` yielded an inhibition of 4.48%.
For `CN1/C(=C\C=C2\N=C(c3ccc(F)cc3)OC2=O)C(C)(C)c2ccccc21`, the inhibition was -0.7%.
`COC(=O)c1c(NC(=O)CCCC(=O)O)sc2c1CCCCC2` was tested, and the inhibition was 29.6% (active).
`COc1cccc(N(C(=O)CNC(=O)c2ccco2)C(C(=O)NC2CCCCC2)c2cccnc2)c1` (stereo unspecified) was tested, and the inhibition was 9.7%.
Molecule `COc1ccc(NC(=O)ON=C2c3ccccc3-c3ccccc32)cc1` has an inhibition of -2.03%.
In the case of `COc1cccc2cc(C(=O)N(C)C)c(=O)oc12`, the inhibition is reported as -12.7%.
For `Cc1nc2ccc(S(=O)(=O)NCC(=O)O)cc2s1`, the inhibition was 51.8% (active).
`CCn1c(SCC(=O)NC2CC2)nnc1-c1ccncc1` showed an inhibition of -8.99%.
With `COc1ccc(CNC(=O)C2CCN(C(=O)c3ccco3)CC2)cc1` the inhibition was 2.47%.
`CCn1ccnc1CNC(=O)CC1C(=O)NCCN1CCCc1ccccc1` (stereo unspecified) was tested, and the inhibition was 7.75%.
With `N#Cc1ccccc1-n1c(N)c(C(=O)N2CCCC2)sc1=S` the inhibition was 29.2% (active).
`O=C(Nc1ccc(F)cc1)C1CCCN(S(=O)(=O)c2ccc(-n3cnnn3)cc2)C1` (stereo unspecified) gave an inhibition of -11.3%.
`COC(=O)C1[C@H]2SC(C)(C)C(C(=O)OC)N2C(=O)N1Cc1nc2ccccc2s1` (stereo partly specified) gave an inhibition of 2.76%.
In the case of `CCOc1ccccc1/C=N/Nc1nc2ccccc2o1`, the inhibition is reported as 2.76%.
With `O=C(CN1CCN(c2ccc(O)cc2)CC1)Nc1ccc(-c2ccccc2)cc1` the inhibition was 42% (active).
With `Nc1ccc2nc3c(=O)[nH]c(=S)[nH]c3nc2c1` the inhibition was 28.9% (active).
With `CC1=CC(C)(C)N(C(=O)CSc2nnc(-c3ccccc3)o2)c2ccc(C)cc21` the inhibition was 1.48%.
In the case of `c1ccc2sc(NN=C3CCCC3)nc2c1`, the inhibition is reported as 43.7% (active).
Molecule `CCCCN(Cc1ccccc1)C(=O)C1CCN(Cc2sccc2C)CC1` has an inhibition of 10.9%.
`Cc1ccc(C)c(NC(=O)CSc2nc3c(oc4ccccc43)c(=O)n2-c2ccccc2)c1` showed an inhibition of 2.4%.
With `C=CCC1(CC=C)CCCN1C(=O)c1cc(COc2ccc(-n3cncn3)cc2)on1` the inhibition was -14.1%.
`Cc1ccccc1OCCOc1ccc([N+](=O)[O-])cc1/C=N/n1cnnc1` showed an inhibition of 6.71%.
`CC(C)(C)c1nnc(N/N=C/c2ccc(O)cc2)n(N)c1=O` was tested, and the inhibition was 44.5% (active).
`CCC(C)NC(=O)CSC1=Nc2ccccc2C2=NC(CCC(=O)NCc3ccco3)C(=O)N12` (stereo unspecified) was tested, and the inhibition was -0.47%.
With `Cc1nnc(SCC(=O)Nn2cnnc2)s1` the inhibition was 41.6% (active).
For `CCC(O)CNc1nc(-n2nc(C)cc2C)nc2sc3c(c12)CC(C)(C)OC3` (stereo unspecified), the inhibition was -1.41%.
With `COc1ccc(-c2csc(Nc3ccc(O)cc3)n2)cc1` the inhibition was 28.1% (active).
With `OCCNc1nc2ccccc2n1-c1ncnc2sc3c(c12)CCC3` the inhibition was -6.82%.
In the case of `COc1ccccc1-c1nnc(SCC(=O)Nc2cc(C)on2)o1`, the inhibition is reported as 39.2% (active).
`O=C(CSc1n[nH]c(-c2cccnc2)n1)Nc1ccnc2ccccc12` showed an inhibition of -2.9%.
With `COc1ccc(N(Cc2cc3ccc(C)cc3[nH]c2=O)S(=O)(=O)c2ccccc2)cc1` the inhibition was 6.49%.
In the case of `Oc1c(C(c2cccs2)N2CCN(c3ccc(F)cc3)CC2)sc2ncnn12` (stereo unspecified), the inhibition is reported as 16.4%.
For `Cc1cc(-c2n[nH]c(=S)n2/N=C/c2ccco2)n[nH]1`, the inhibition was 6.34%.
Molecule `Cc1cc(C)nc(N/N=C/c2c(C)oc3ccccc23)n1` has an inhibition of -6.94%.
`COc1cccc(NC(=O)Nc2nnc(N3CCCCC3C)s2)c1` (stereo unspecified) was tested, and the inhibition was 0.21%.
Work on `COc1ccc(C)cc1Nc1nc(-c2c(C)[nH]c3ccccc23)cs1` yielded an inhibition of -5.8%.
`O=C(Nc1ccccc1Cl)Nc1cccc2cccnc12` was tested, and the inhibition was 6.47%.
For `COc1ccccc1/C=N\Nc1cc(C)nc(-n2nc(C)cc2C)n1`, the inhibition was 4.17%.
Work on `CCOc1ccc(S(=O)(=O)NCc2ccc3c(c2)OCO3)cc1C` yielded an inhibition of -10.2%.
Work on `CCOc1cc(/C=N/NC(=O)CN2CCCCC2)ccc1O` yielded an inhibition of -2.78%.
In the case of `COC(=O)c1c(NC(=O)C2CC(C)=C(C)CC2C(=O)O)sc2c1CCCCC2` (stereo unspecified), the inhibition is reported as -0.05%.
Work on `COC(=O)[C@@H]1CCCN1C(=O)c1cc(COc2cccc3cccnc23)on1` yielded an inhibition of 3.55%.
Molecule `CCc1cc(=O)oc2c(C)c(OCC(=O)NCCN3CCOCC3)ccc12` has an inhibition of -0.48%.
